{"source": "PubChem BioAssay AID488821", "about": "(National Center for Advancing Translational Sciences (NCATS), 2010)", "note": "Results filed as inconclusive are left out. Unmarked numbers belong to inactive results. Calls of active or inactive are those of the source. Calls follow the shape of the dose curve; as a rule, active = well fitted inhibition curve with a large enough effect; inconclusive = small, poorly fitted or top-dose-only effect, or effect the other way; inactive = flat fitted curve, though single readings scatter.", "data": [{"test": "Counterscreen Assay for Enhancers of SMN2 Splice Variant Expression: Modulation of SMN1 Expression for Further Probe SAR", "details": "HEK293 SMN1-luciferase reporter, luminescence, 30-36 h; series mostly up to 46.1 µM; activity change, negative = inhibition: at the top concentration", "description": "NIH Chemical Genomics Center [NCGC] NIH Molecular Libraries Probe Production centers Network [MLPCN] MLPCN Grant: R03 MH084179-01 Assay Submitter (PI): Elliot Androphy NCGC Assay Overview: Spinal muscular atrophy (SMA) is caused by insufficient levels of the survival motor neuron protein SMN. The SMN locus on chromosome 5q13 contains two inverted copies of SMN called SMN1 and SMN2 which are 99% identical at the amino acid level. SMN1 is a fully functional protein and SMN2 skips exon 7 90% of the time. Skipping of exon 7 produces non-functional protein product. 10% of the SMN2 protein includes exon 7 and is fully functional. In the SMA disease state, mutations in the SMN1 locus are the cause of the disease state. Because only 10% of SMN2 is of the fully functional form, it is not sufficient to overcome the deficiency produced by the loss of the SMN1 product. A therapy that either increases the amount of SMN2 product made increases the inclusion of exon 7 has been proposed for the treatment of SMA. We have designed an assay to identify small molecules that can increase the amount of functional SMN2 product by appending a luciferase reporter gene after the native SMN2 gene, such that inclusion of exon 7 in the expressed product places the luciferase sequence in frame, thus generating functional luciferase enzyme. As a counterscreen for nonspecific modulators of expression, we have run compounds through a similar assay that measures expression of an SMN1-luciferase chimera.\nNCGC Assay Protocol Summary: This screen utilizes a luciferase reporter gene assay, combining the promoter with the major portion of the native SMN1 cDNA (exons 1 -7, intron 8 , exon 8 fused to luciferase) stably expressed in HEK293 cells. Compounds that increase luciferase signal presumably enhance expression of the functional SMN1 splice variant. Passaging media contained DMEM w/ glutamax (+phenol red) 10% FCS, 1x pen/strep, 200 ug/ml hygro, 1x sodium pyruvate. Assay media contained DMEM w/ glutamax (-phenol red) 10% FCS, 1x pen strep, 1x pyruvate Sequence, Parameter, Value, Description (1) Cells, 5 uL, 2000 cells/well, 1536 TC treated White solid bottom plate (2) Time, 10-12 hours, 37C 5% CO2 (3) Compound, 23 nl, MLSMR Library (4) Control Compound, 23 nL, Sodium butyrate st 4.5mM (final) conc (5) Time, 30-36 hours, 37C 5% CO2 (6) Reagent, 3 ul, One Glo (TM) from Promega (7) Time, 5-15 minutes, Room temp (8) Detector, Viewlux: luminescent read, 60 second integration, high speed 2x binning Keywords: Spinal muscular atrophy, SMA, SMN2, high throughput screening, MLSMR, MLPCN, NIH Roadmap, qHTS and NCGC", "units": {"activity change, negative = inhibition": "%"}, "values": [{"smiles": "COc1ccccc1-c1csc(N2CCC(C(N)=O)CC2)n1", "activity change, negative = inhibition": 9.84}, {"smiles": "CSc1ccc(-c2cnc(N3CCC(C(N)=O)CC3)s2)cc1", "Potency": "0.972 µM (active)"}, {"smiles": "CN(C)c1cccc(-c2nnc(N3CCC(C(N)=O)CC3)s2)c1", "Potency": "6.14 µM (active)"}, {"smiles": "O=C(Nc1ccccc1)C1CCN(c2nc(-c3ccc(Br)cc3)cs2)CC1", "activity change, negative = inhibition": -16.1}, {"smiles": "COc1ccc(-c2cnc(N3CCC(C(N)=O)CC3)s2)cc1OC", "activity change, negative = inhibition": -10.1}, {"smiles": "O=C(C1CCN(c2nc(-c3ccc(Br)cc3)cs2)CC1)N1CCOCC1", "activity change, negative = inhibition": -15.1}, {"smiles": "NC(=O)C1CCN(c2nccc(Cl)n2)CC1", "activity change, negative = inhibition": -13.7}, {"smiles": "N#Cc1ccccc1-c1csc(N2CCC(C(N)=O)CC2)n1", "activity change, negative = inhibition": -5.52}, {"smiles": "O=C(C1CCN(c2nc(-c3ccc(Br)cc3)cs2)CC1)N1CCNCC1", "activity change, negative = inhibition": 11.6}, {"smiles": "CC(C)(C)OC(=O)NC1CCN(c2nc(-c3ccc(Br)cc3)cs2)CC1", "activity change, negative = inhibition": -18}, {"smiles": "NC(=O)C1CCN(c2nc(-c3cccc(Br)c3)cs2)CC1", "activity change, negative = inhibition": -9.64}, {"smiles": "NC(=O)C1CCN(c2nnc(-c3ccc(Br)cc3)s2)CC1", "Potency": "12.2 µM (active)"}, {"smiles": "CN(C)c1cccc(-c2cnc(N3CCC(C(N)=O)CC3)s2)c1", "Potency": "0.772 µM (active)"}, {"smiles": "NC(=O)C1CCN(c2nnc(-c3ccc4c(c3)OCCCO4)s2)CC1", "Potency": "1.54 µM (active)"}, {"smiles": "Brc1ccc(-c2csc(N3CCC(c4nn[nH]n4)CC3)n2)cc1", "activity change, negative = inhibition": -18.6}, {"smiles": "Cc1ccc(-c2cnc(N3CCC(C(N)=O)CC3)s2)cc1", "Potency": "2.44 µM (active)"}, {"smiles": "Brc1ccc(-c2csc(N3CCNCC3)n2)cc1", "Potency": "30.7 µM (active)"}, {"smiles": "O=C(NCCCCc1ccccc1)C1CCN(c2nc(-c3ccc(Br)cc3)cs2)CC1", "activity change, negative = inhibition": -12.8}, {"smiles": "Cc1cccc(-c2csc(N3CCC(C(N)=O)CC3)n2)c1", "activity change, negative = inhibition": 5.68}, {"smiles": "COc1cc(OC)cc(-c2csc(N3CCC(C(N)=O)CC3)n2)c1", "activity change, negative = inhibition": 13.7}, {"smiles": "Cc1ccc(-c2ccnc(N3CCC(C(N)=O)CC3)n2)cc1", "Potency": "7.72 µM (active)"}, {"smiles": "CNC(=O)C1CCN(c2nc(-c3ccc(Br)cc3)cs2)CC1", "activity change, negative = inhibition": -20.8}, {"smiles": "NC(=O)C1CCN(c2nc(-c3ccc4c(c3)CCO4)cs2)CC1", "activity change, negative = inhibition": -6.44}, {"smiles": "NC(=O)C1CCN(c2nccc(-c3ccc(Br)cc3)n2)CC1", "Potency": "12.2 µM (active)"}, {"smiles": "Cc1ccc(-c2nnc(N3CCC(C(N)=O)CC3)s2)cc1", "Potency": "6.14 µM (active)"}, {"smiles": "CC(C)(C)c1ccc(-c2csc(N3CCC(C(N)=O)CC3)n2)cc1", "activity change, negative = inhibition": -21}, {"smiles": "CS(=O)(=O)N1CCN(c2nc(-c3ccc(Br)cc3)cs2)CC1", "activity change, negative = inhibition": -18.3}, {"smiles": "NC(=O)C1CCN(c2ncc(-c3ccc4c(c3)OCCO4)s2)CC1", "Potency": "1.22 µM (active)"}, {"smiles": "NC(=O)N1CCN(c2nc(-c3ccc(Br)cc3)cs2)CC1", "activity change, negative = inhibition": -14.2}, {"smiles": "O=C(NCc1ccccc1)C1CCN(c2nc(-c3ccc(Br)cc3)cs2)CC1", "activity change, negative = inhibition": -14.5}, {"smiles": "N#CC1CCN(c2nc(-c3ccc(Br)cc3)cs2)CC1", "activity change, negative = inhibition": -22}, {"smiles": "CCOC(=O)C1CCN(c2ncc(-c3ccc4c(c3)OCCCO4)s2)CC1", "Potency": "0.387 µM (active)"}, {"smiles": "NC(=O)C1CCN(c2nc(-c3cccc([N+](=O)[O-])c3)cs2)CC1", "activity change, negative = inhibition": 9.79}, {"smiles": "CN(C)c1cccc(-c2ccnc(N3CCC(C(N)=O)CC3)n2)c1", "activity change, negative = inhibition": -22}, {"smiles": "O=C(Nc1ccccc1)C1CCN(c2ncc(-c3ccc4c(c3)OCCCO4)s2)CC1", "Potency": "0.487 µM (active)"}, {"smiles": "O=C(NCCc1ccccc1)C1CCN(c2nc(-c3ccc(Br)cc3)cs2)CC1", "activity change, negative = inhibition": -15.8}, {"smiles": "c1c[nH]c(C2CCN(c3ncc(-c4ccc5c(c4)OCCCO5)s3)CC2)n1", "Potency": "9.72 µM (active)"}, {"smiles": "NC(=O)C1CCN(c2nc(-c3cccc(C(F)(F)F)c3)cs2)CC1", "activity change, negative = inhibition": 28.5}, {"smiles": "O=C(c1ccco1)N1CCN(c2nc(-c3ccc(Br)cc3)cs2)CC1", "activity change, negative = inhibition": -26.7}, {"smiles": "NC(=O)C1CCN(c2nc(-c3ccc(N)cc3)cs2)CC1", "activity change, negative = inhibition": 7.68}]}]}
